TSHR antagonist: human thyrotropin receptor antagonism | P16473 | TSHR-expressing cells, TSH-stimulated cAMP HTRF, 2 h; stronger effect = lower value | activity change, negative = inhibition, % at 11.5 µM | hit rate 0.2% among 330,000;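 active means activity change below a set negative limit, meaning inhibition stronger than a set level, cut at about -70% in these data; inconclusive means activity change between two set negative limits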
Target sequence (P16473 whole entry, looked up): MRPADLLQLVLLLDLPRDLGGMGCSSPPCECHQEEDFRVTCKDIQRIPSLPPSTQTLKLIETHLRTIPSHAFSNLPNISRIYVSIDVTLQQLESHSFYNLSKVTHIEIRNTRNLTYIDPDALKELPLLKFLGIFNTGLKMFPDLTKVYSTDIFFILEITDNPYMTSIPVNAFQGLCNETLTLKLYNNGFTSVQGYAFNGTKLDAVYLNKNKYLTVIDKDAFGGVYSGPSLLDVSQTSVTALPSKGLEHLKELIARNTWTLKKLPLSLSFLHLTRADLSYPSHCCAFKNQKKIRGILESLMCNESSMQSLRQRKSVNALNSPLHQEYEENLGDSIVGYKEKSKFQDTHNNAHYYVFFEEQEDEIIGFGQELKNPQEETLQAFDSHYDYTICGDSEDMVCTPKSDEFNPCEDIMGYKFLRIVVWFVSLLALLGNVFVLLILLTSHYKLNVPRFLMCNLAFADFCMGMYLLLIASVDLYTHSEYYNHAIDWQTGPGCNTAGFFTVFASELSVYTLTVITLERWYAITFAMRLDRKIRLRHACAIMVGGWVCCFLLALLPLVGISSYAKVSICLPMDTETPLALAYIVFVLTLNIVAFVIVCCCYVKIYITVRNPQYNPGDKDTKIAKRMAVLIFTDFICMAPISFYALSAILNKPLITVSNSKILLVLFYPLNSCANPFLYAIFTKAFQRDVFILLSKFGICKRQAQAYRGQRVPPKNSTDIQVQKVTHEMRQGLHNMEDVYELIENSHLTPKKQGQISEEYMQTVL
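Antagonism was scored as loss of TSH-driven cAMP in TSHR cells, stimulated with 4nM TSH (EC80) for 2 hours at 37 deg C and detected by homogeneous HTRF competition immunoassay.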
Gal4-VP16 FLuc: inhibits Gal4-VP16 luciferase reporter, ROR gamma counter-screen. Drosophila S2 Gal4-VP16 UAS-luciferase, luminescence, 20 h. Potency, µM (titrated, usually from 53.6 µM), for inactives: top-dose activity, negative = inhibition, most hits filed as inhibitors. hit rate 3.5% among 310,000. AID 2546;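 further: Gal4-VP16 expression switched on by copper sulfate through the metallothionein promoter; potency means the concentration at half of the fitted maximal effect; nearly all actives have a fitted effect of over 50% in size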
RORgamma inh: blocks mouse ROR gamma transcriptional activity. hit rate 5.4% among 310,000. Potency, µM (highest dose often 53.6 µM), inactives show top-dose activity change, negative = inhibition, actives largely listed as inhibitors. Drosophila S2 Gal4-RORgamma UAS-luciferase reporter, 20 h. P51450; further: potency means the concentration at half of the fitted maximal effect; nearly all actives have a fitted effect of over 60% in size
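Read-out: Photinus luciferase luminescence; inhibitors lower reporter signal. Insect Schneider cells with Gal4-ROR gamma fusion under metallothionein promoter, UAS reporter; 700 uM final copper sulfate induction, 20 hr, ambient temperature.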
B2AR arrestin: agonists driving beta-arrestin recruitment to human beta2-adrenergic receptor; hit rate 0.02% among 330,000; beta-arrestin recruitment to beta2AR, cell-based reporter; Potency, µM (top dose mostly 46.1 µM), for the others: at the top dose activation, most hits filed as activators; AID 492947;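 further: potency means the concentration at half of the fitted maximal effect; 0% = DMSO controls and full agonism = EC100 isoproterenol or metaproterenol; nearly all actives have a fitted effect of over 65% in size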
ELG1 DNA repair: inhibitors of ELG1-dependent DNA repair in HEK293T cells; hit rate 2.3% among 330,000; Potency, µM (doses to about 46.1 µM), inactives show at the highest dose activity change, negative = inhibition, most hits filed as inhibitors; HEK293T ELG1-luciferase reporter, luminescence, 16 h; DNA damage induced by 5-fluorouridine; further: potency means the concentration at half of the fitted maximal effect; nearly all actives have a fitted effect of over 55% in size
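5-Fluorouridine DNA damage + compound/DMSO, 2,000 cells/well, 16 h, 37 °C/5% CO2. ONE-Glo, 30 min RT, luminescence. Readout = decrease in reporter signal.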
Active calls of the source: *; ? = inconclusive; / = no result shown; [ ] = dose if it differs, or a comment. Hits are enriched below; roughly 7.5% of the tested compounds scored in any of these assays. Unless noted, the call rests on the fitted dose curve; in most records, active means well fitted curve in the direction sought with a large enough effect; inconclusive means small, poorly fitted or top-dose-only effect, or another doubt; inactive means no such curve, though single readings can be large; an effect the other way counts as inactive or inconclusive. Unless noted, on the % scale 0 is the no-effect control and ±100 the full control effect.

SMILES	TSHR antagonist	Gal4-VP16 FLuc	RORgamma inh	B2AR arrestin	ELG1 DNA repair
CCCn1c(N)c(C(=O)CSc2nc3ncc(Cl)cc3[nH]2)c(=O)[nH]c1=O	10	/	/	0%	-2%
CS(=O)(=O)Nc1cccc(-c2ccc3ncnc(Nc4ccc(F)cc4)c3c2)c1	/	-1%	?	/	/
O=C(NCCCN1CCOCC1)c1cc(Cl)ccc1OCc1ccccc1	12	0%	-10%	0%	0%
C/C(CCc1ccccc1)=N\NC(=O)C1C2CCCCC21 (stereo not given)	5	-18%	-21%	-1%	16%
COc1ccc(C(=C2C(=O)Nc3ccccc32)c2ccc(OC)cc2)cc1	/	5%	22%	/	/
COCC(=O)N1CCC[C@@]2(CCN(C(c3ccccc3)c3ccccc3)C2)C1	/	-9%	2%	/	/
Cc1ccc(OCc2cc(C(=O)NC3CCCCC3)no2)cn1	-109*	?	-14%	1%	?
CCOC(=O)c1cnc(-n2nc(C)cc2C)nc1NCCO	3	-5%	?	-1%	-5%
Cc1cccc(NC(=O)C2CCN(S(=O)(=O)c3ccc4c(c3)NC(=O)CO4)CC2)c1	-134*	-18%	?	-1%	-26%
CCNC(=S)NNC(=O)CSc1nc2ccccc2n1C	-7	0.71µM*	0.22µM*	1%	0%
COc1ccccc1/C=N/NC(=O)c1ccc(C)nc1	3	-1%	17%	0%	8%
CC(C)c1ccccc1-n1c(SCC(=O)N2CCc3ccccc3C2)nc2ccccc2c1=O	-1	-15%	26%	?	26µM*
NCCCNCCCCNCCCNC(=O)CCc1ccc(O)cc1	/	7%[10 µM]	3%[10 µM]	/	/
Fc1cccc(/C=N/Nc2nncc3ccccc23)c1	-10	10µM*	1.3µM*	-1%	?
Cc1ccc(OC(C)C(=O)Nc2ccncc2)cc1 (stereo not given)	-5	18µM*	?	0%	-16%
CCCCCc1ccc(OCCC[n+]2ccccc2)c(CCCCC)c1	4	-15%	10%	0%	?
O=C1N/C(=N/NC(=O)c2cccc3ccccc23)S/C1=C\c1ccccc1OCc1ccccc1	19	?	0.63µM*	-4%	?
C/C(CCN1CCCCc2nc(C)c(C)cc21)=N\OC[C@@H](O)[C@@H]1O[C@@H]2OC(C)(C)O[C@@H]2[C@H]1O	/	4%[10 µM]	18%[10 µM]	/	/
Oc1ccccc1/C=N/NC(=S)NC1CC2CC1C1C=CCC21 (stereo not given)	14	11µM*	8.9µM*	4%	?
CS(=O)(=O)N(CC(=O)N1CCN(c2ccccc2F)CC1)C1CCCCC1	12	7%	-1%	0%	?
CC(/C=C/c1ccccc1)=N\Nc1ccccc1[N+](=O)[O-]	-1	-3%	28%	0%	?
O=C(Nc1nc(-c2cc(F)ccc2F)cs1)C1=NN(c2ccccc2)C(=O)CC1	-10	13%	3%	0%	?
Cn1c(=O)[nH]c(=O)c2c1nc(N1CCCCC1)n2CCCSc1nc2ccccc2s1	-14	-3%	?	3%	21µM*
COc1cccc(NC(=S)NCCc2ccccn2)c1	-10	18µM*	?	0%	?
O=C(CCN1CCN(C(c2ccccc2)c2ccccc2)CC1)N/N=C/c1ccc(O)cc1	0	19%	-7%	5%	-4%
SMILES	TSHR antagonist	Gal4-VP16 FLuc	RORgamma inh	B2AR arrestin	ELG1 DNA repair
CCCCOc1ccc(S(=O)(=O)NNC(=O)c2cc3ccccc3o2)cc1	8	-30%	-4%[10 µM]	7%	-7%
COC(=O)c1c(NC(=O)CN2CCC3(O)CCCCC3C2c2cc(OC)ccc2OC)sc(C)c1C (stereo not given)	8	-9%	?	-2%	9.2µM*
CCN(C(=S)NCc1ccccc1)c1cccc2ccccc12	-2	?	7.1µM*	0%	-17%
O=[N+]([O-])/C=C/c1cn(Cc2ccccc2)c2ccccc12	27	-10%	14%	0%	?
COc1ccc(N2C(=O)CC(Sc3nc4ccccc4s3)C2=O)cc1 (stereo not given)	-3	?	5µM*	0%	4%
Cc1cccc2nc(-c3ccco3)c(Nc3ccccc3)n12	-8	4%	-23%	-1%	?
O=C(NC(=S)Nc1ccccc1O)c1ccccc1Cl	5	?	7.1µM*	0%	?
CCCCCCSc1ccc(-c2nc3ccc(Cl)cn3c2NCCCC)cc1OC	-83*	/	/	0%	11%
COc1ccccc1C1NC=C([N+](=O)[O-])C=C1[N+](=O)[O-] (stereo not given)	-1	?	-45%	0%	-23%
O=C(CCCn1c(=S)[nH]c2ccsc2c1=O)Nc1ccc2c(c1)OCO2	-2	-19%	13µM*	0%	6%
CCOC(=O)c1ccccc1NC(=O)c1cn(-c2ccc(OC)cc2)c(=O)c2ccccc12	1	-11%	?	0%	6.5µM*
O=C(Cc1ccccc1)NC(=S)Nc1cc(C(F)(F)F)ccc1Cl	-6	-21%	1.6µM*	0%	14%
CSCCC(N)C(=O)NC(CC(C)C)C(=O)NC(Cc1ccccc1)C(=O)O (stereo not given)	/	-1%	-4%	/	/
CC(C)[C@@H](CC(=O)N[C@@H]1CCNC[C@H]1C(=O)N[C@H](CC(=O)N[C@@H](CCC(=O)O)CC(=O)O)Cc1c[nH]c2ccccc12)NC(=O)C[C@H](Cc1c[nH]c2ccccc12)NC(=O)[C@@H]1CNCC[C@H]1N	/	-2%	-21%	/	/
O=c1c2cccnc2[nH]c(=S)n1CCC1=CCCCC1	-2	1.6µM*	0.89µM*	0%	15%
COc1ccc([C@H]2CC(=O)C=C(c3ccc(Cl)c(C(F)(F)F)c3)C2)cc1OC	-11	/	/	-1%	?
O=C(Cc1cccs1)Nc1nnc(SCc2ccc(Br)cc2)s1	-7	-12%	-25%	0%	?
CC1=NN(c2nc(C)cc(C)n2)C(=O)C1CCC(C)C (stereo not given)	-1	7.9µM*	2µM*	0%	18%
Cc1ccc(S(=O)(=O)N2CCN(c3ccc([N+](=O)[O-])c(NCCN4CCOCC4)c3)CC2)cc1	-17	-14%	40%	0%	?
Cc1ccccc1NC(=O)c1ccc2ccccc2c1	-6	-1%	36%	0%	?
O=C(/C=C/c1ccc(OC(F)F)cc1)OCC(=O)N1CCC(c2ccccc2)=N1	2	/	/	0%	2%
CS(=O)c1ccccc1O (stereo not given)	-3	-4%	11µM*	0%	3%
CC1=CC2C(CC1=O)C(C)=CCC2C(C)C (stereo not given)	/	3%	-2%	/	/

From PubChem
